Compound activity from PubChem.
An excerpt weighted towards active compounds, which were near 4.5% of everything screened.
Gli-Sufu block = Gli-Sufu pathway antagonists, primary screen, luciferase luminescence, Sufu-KO-LIGHT cells, uHTS; Sufu-KO-LIGHT fibroblasts, Gli luciferase reporter luminescence; inhibition, % at 5 µM; actives 0.74% (n = 340,000); AID 588413, 2011;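 active = inhibition above about 55%, limit read from the data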;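 also: 0% = DMSO-treated cells and 100% = wells with medium but no cells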
Mdm2-MdmX inh = inhibitors of human Mdm2-MdmX association, primary screen, cell-based, luminescence, split luciferase, SaOS-2, uHTS; AID 485346, 2010; SaOS-2 split-luciferase Mdm2/MdmX complementation; Protein Mdm4 (Homo sapiens) + E3 ubiquitin-protein ligase Mdm2 (Homo sapiens), …; actives 3% (n = 330,000); inhibition, % at 8 µM;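 active = inhibition of at least 50% at 8 µM in the primary screen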
Beta apoptosis = inhibitors of cytokine-induced beta cell apoptosis, primary screen, luminescence; INS-1E cytokine-induced death, ATP luminescence, 48 h; percent of positive-control rescue, neutral wells zero; protection from apoptosis, % (test concentration not listed); actives 0.8% (n = 300,000);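 active = Every replicate reaches about 75%, or at least half do and their mean reaches it too, limit read from the data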;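 also: 0% = cytokine-treated negative control wells and 100% = positive control rescue; higher means more ATP so stronger rescue from cytokine killing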
697 NFkB inh = inhibitors of PMA/ionomycin-induced NF-kB reporter, 697 cells, primary screen, B-cell NF-kB inhibitor project, cell-based, luminescence, uHTS; 697 B-cell NF-kB luciferase reporter, 16 h; inhibition, % at 4 µM; actives 0.33% (n = 330,000); AID 435022, 2010; in the data active = inhibition above about 35%
CSC inhib = cancer stem cell viability inhibitors, primary screen, luminescence; cancer stem cell-like cells viability; inhibition, % at 7.5 µM; actives 1.1% (n = 300,000); AID 2717, 2010; in the data active = inhibition above about 75%; tested in HMLE shEcad cells
Jurkat NFkB inh = inhibitors of induced NF-kB luciferase reporter, primary screen, TCR NF-kB activation inhibitor project, cell-based, luminescence, uHTS | Jurkat, PMA/ionomycin-induced NF-kB luciferase reporter | inhibition, % at 4 µM | actives 0.53% (n = 330,000) | AID 435003, 2010; in the data active = inhibition above about 50%
697 NFkB conf = PMA/ionomycin-induced NF-kB reporter inhibitors, 697 retest, confirmation, B-cell NF-kB inhibitor project, cell-based, luminescence, single concentration; shares compounds with 697 NFkB inh; 697 B-cell NF-kB luciferase, 16 h; inhibition, % at 4 µM; actives 35% (n = 2,000); AID 449746, 2010; in the data active = inhibition mostly above about 28%, no sharp cut-off; inactive = mostly below about 22%
Starred values were filed as active, the others as inactive; · = no result shown.

SMILES	Gli-Sufu block	Mdm2-MdmX inh	Beta apoptosis	697 NFkB inh	CSC inhib	Jurkat NFkB inh	697 NFkB conf
COC(=O)CCN1CCc2cc(N=Nc3ccc([N+](=O)[O-])cc3)ccc21	5	45	40	-282	41	-90	-95
COCCCn1c(=O)/c(=C\c2cccc(OC)c2OC)s/c1=C(/C#N)C(=O)Nc1ccc(C(=O)O)cc1	-1	-5	-2	43*	6	-3	37*
Nc1nn(-c2ccccc2)c(N)c1N=Nc1ccc2c(c1)OCO2	-118	-124	10	-270	54	-10	-220
Oc1cccc(-c2nc3ccccc3s2)c1	6	-147	·	-259	8	-148	-247
COc1ccc(C(=O)Nc2ccccc2C(=O)NCc2ccco2)cc1OC	-9	19	-4	37*	-7	13	31*
CC(C)(C)C(=O)NNC(=O)c1cnccn1	3	4	-1	45*	0	0	10
O=C(NNC(=O)C12CC3CC(CC(Br)(C3)C1)C2)c1ccccc1F	12	-9	11	44*	-1	3	43*
COCCn1c(SCc2nc3ccccc3c(=O)[nH]2)nc2ccccc2c1=O	-4	24	3	-10	-9	6	·
COc1ccccc1NC(=O)NC1(C(=O)N2CCN(C)CC2)CCCCC1	-16	2	-3	5	-8	8	·
Cc1cc(Nc2ccccc2N2CCOCC2)n2ncnc2n1	5	25	2	35*	-9	4	25
O=C(O)c1ccccc1OCC1CCCO1 (stereo not drawn)	-7	7	-2	-3	6	12	·
O=C(C1CCN(CCc2ccccc2)CC1)N1CCOCC1	12	·	·	·	·	·	·
CN(C)S(=O)(=O)c1ccc2nc(NC(=O)c3cccnc3)sc2c1	-50	0	-4	-61	-12	-11	·
O=C(NC1CCN(S(=O)(=O)c2ccccc2)CC1)c1ccc(F)cc1	-3	25	5	5	11	3	·
O=C(c1ccc(Cl)cc1)N1CCN(S(=O)(=O)/C=C/c2ccccc2)CC1	-26	12	-1	9	·	17	·
COc1ccc(C(=O)C(c2ccccc2)N2CCOCC2)cc1 (stereo not drawn)	8	13	0	-2	-9	-1	·
Cc1ccccc1CN(C)CCS(=O)(=O)c1cc(Cl)ccc1Cl	-1	44	-13	36*	62	-9	3
COC(=O)C1OCOC2C(C(=O)OC)OCOC12 (stereo not drawn)	0	·	·	·	·	·	·
COC(=O)C(C)Oc1ccc(-c2nccc(-c3ccccn3)n2)cc1 (stereo not drawn)	1	-6	-1	5	-14	-21	·
COc1ccc(CCNc2ncnc3cc(OC)c(OC)cc23)cc1OC	44	·	·	·	·	·	·
Cc1ccc(/C=C/C(=O)NC2=NCCS2)cc1	-94	-99	-12	-417	49	-144	-315
COc1ccccc1CCNC(=O)CNC(=O)Cc1cccc2ccccc12	2	11	-4	-5	2	10	·
Clc1ccc(NC2=NCCCCC2)cc1	16	-5	-2	36*	·	9	4
CC(C)(C)c1ccc(-c2nnc(SCC(=O)NC3CC3)o2)cc1	-26	-61	-4	57*	·	-78	39*
CCC(=O)N1c2ccccc2[C@@H](N(C(C)=O)c2ccccc2)C[C@H]1C	20	45	·	51*	-6	5	38*
CC1CC=C(O)C12OCC(C)(C)CO2 (stereo not drawn)	10	·	·	·	·	·	·
